Results taken from the supplement of paper PMC13380429.

Test system: Vero E6 infected with SARS-CoV-2
Assay: inhibition of SARS-CoV-2 cytopathic effect; higher = more antiviral protection, active = above 15
Conditions: 48 h

Measured: inhibition of SARS-CoV-2 cytopathic effect

CCCC1(CCC)CCC2(CCN(CCCN(CC)CC)C2)CC1 [atiprimod]
inactive: 1 nM -0.73% | 8.33 nM 0.69% | 100 nM 0.76% | 833.33 nM -4.7% | 10000 nM -26.6%

c1ccc(CC2=NCCN2)cc1 [tolazoline]
inactive: 1 nM -0.5% | 8.33 nM 0.92% | 100 nM 1.33% | 833.33 nM 2.41% | 10000 nM -0.69%

Cc1cc(=O)[nH]c(=S)[nH]1 [methylthiouracil]
inactive: 1 nM 0.85% | 8.33 nM 2.29% | 100 nM -0.49% | 833.33 nM 1.73% | 10000 nM -0.31%

CSc1nc(-c2ccc(F)cc2)c(-c2ccnc(N[C@@H](C)c3ccccc3)c2)[nH]1
inactive: 1 nM -3.63% | 8.33 nM -2.6% | 100 nM -5.98% | 833.33 nM -4.77% | 10000 nM 1.96%

O=C(NC(NC(=S)Nc1ccc(F)c([N+](=O)[O-])c1)C(Cl)(Cl)Cl)C(c1ccccc1)c1ccccc1 (stereo not given)
inactive: 1 nM -2.82% | 8.33 nM -2.75% | 100 nM 0.28% | 833.33 nM -7.06% | 10000 nM -5.53%

C[C@]12C=CC(=O)N[C@@H]1CC[C@@H]1[C@@H]2CC[C@]2(C)[C@@H](C(=O)Nc3cc(C(F)(F)F)ccc3C(F)(F)F)CC[C@@H]12 [dutasteride]
inactive: 1 nM -4.2% | 8.33 nM -3.31% | 100 nM 1.66% | 833.33 nM -2.35% | 10000 nM -7.18%

CN1C(=O)/C(=C2/C(=O)Nc3ccccc32)c2ccccc21 [meisoindigo]
inactive: 1 nM -1.49% | 8.33 nM -3.61% | 100 nM -2.28% | 833.33 nM 1.46%
active: 10000 nM 18.2%

CC[C@@]1(O)C(=O)OCc2c1cc1n(c2=O)Cc2cc3cc(O)ccc3nc2-1 [10-hydroxycamptothecin]
inactive: 1 nM -0.65% | 8.33 nM -0.13% | 100 nM -3.85% | 833.33 nM -12.8% | 10000 nM -13.8%

CC[C@H](CO)Nc1nc(Nc2cccc(-c3ccccn3)c2)c2ncn(C(C)C)c2n1
inactive: 1 nM -2.32% | 8.33 nM 0.36% | 100 nM 0.93% | 833.33 nM 1.09% | 10000 nM -7.74%

CC1(C)O[C@@H]2C[C@H]3[C@@H]4CCC5=CC(=O)C=C[C@]5(C)[C@@]4(F)[C@@H](O)C[C@]3(C)[C@]2(C(=O)CO)O1
inactive: 1 nM 0.1% | 8.33 nM -0.04% | 100 nM 1.38% | 833.33 nM 1.4% | 10000 nM -0.1%

CN(C)C[C@H](O)Cn1c2ccc(Br)cc2c2cc(Br)ccc21 (racemic) [wiskostatin]
active: 10000 nM 57.3%
inactive: 1 nM -2.04% | 8.33 nM -1.61% | 100 nM 0.88% | 833.33 nM -1.26%

CC/C(=C(/CC)c1ccc(OP(=O)(O)O)cc1)c1ccc(OP(=O)(O)O)cc1 [fosfestrol]
inactive: 1 nM -0.34% | 8.33 nM 2.21% | 100 nM -0.95% | 833.33 nM 0.3% | 10000 nM -0.17%

Cc1nccc2[nH]c(=O)ccc12 [medorinone]
inactive: 1 nM -1.14% | 8.33 nM -4.65% | 100 nM 1.27% | 833.33 nM -0.3% | 10000 nM -3.87%

CCCCCCCCCCCCCCCCCCO [octadecan-1-ol]
inactive: 1 nM -0.16% | 8.33 nM -0.19% | 100 nM -2.3% | 833.33 nM -2.63% | 10000 nM 2.04%

Cn1cnc2c(F)c(Nc3ccc(Br)cc3F)c(C(=O)NOCCO)cc21 [binimetinib]
inactive: 1 nM 3.85% | 8.33 nM -3.38% | 100 nM -9.91% | 833.33 nM -10.1% | 10000 nM -12%

C[C@]12CC[C@@H]3c4ccc(OC(=O)N(CCCl)CCCl)cc4CC[C@H]3[C@@H]1CC[C@@H]2OP(=O)(O)O [estramustine-phosphate]
inactive: 1 nM -1.79% | 8.33 nM 0.03% | 100 nM -0.34% | 833.33 nM -1.57% | 10000 nM -2.26%

CC(=O)N(CC(O)CO)c1c(I)c(C(=O)NCC(O)CO)c(I)c(C(=O)NCC(O)CO)c1I (stereo not given) [iohexol]
inactive: 1 nM -1.99% | 8.33 nM -0.81% | 100 nM -1.68% | 833.33 nM -0.74% | 10000 nM 2.67%

C=CCc1ccc(O)c(-c2cc(CC=C)ccc2O)c1 [magnolol]
inactive: 1 nM -1.26% | 8.33 nM 1.55% | 100 nM 1.32% | 833.33 nM -2.87% | 10000 nM -1.19%
